Measured values: ChEMBL document CHEMBL3988442, “University of Dundee, Small-Polar-MMV Screening Library” (2021)
Among all 48,000 compounds or so, about 13,000 (27%) showed an effect of 50% or more. The list shows a part of the results.

test system: Wolbachia pipientis; assay: Anti-Wolbachia Cell-Based Screen; type: functional; parameters: scale not given: in the data most compounds retested in dose-response had high values; settings: 5 µM

| Compound | Percent Effect |
| --- | --- |
| CC(CN1CCOCC1)OC(=O)c1cccc2cn[nH]c12 (stereo not drawn) | -3.971% |
| Cc1csc(C(Cc2ccsc2)NC(=O)CN(C)Cc2cccnc2)n1.Cl (stereo not drawn) | 118.2% |
| Cc1cc(N(C)C)nc(N2CCN(C(C)c3nc(C)no3)CC2)n1 (stereo not drawn) | 5.095% |
| CNC(=O)[C@H]1C[C@H]2OCC[C@H]2N(CCOc2ccc(Cl)cc2)C1.O=C(O)C(F)(F)F | -0.765% |
| CCNC(=O)N(C)C(c1ccccc1)c1ccccn1 (stereo not drawn) | 96.55% |
| C[C@@H]1CN(c2nc(O)cc(Cc3ccccc3F)n2)C[C@H](C)O1 | 156.7% |
| Nc1nccnc1C(=O)N(Cc1ccco1)CC1CCCO1 (stereo not drawn) | 3.477% |
| CC(C)N1Cc2cccc(NCC(=O)N(C)C)c2C1 | -13.34% |
| CC(C)Oc1ccc(Cl)c(C(=O)N2CCN(CCO)CC2)n1 | 76.59% |
| CCN1CCC(NC(=O)CN2CCCC2Cn2nc(C)cc2C)CC1 (stereo not drawn) | -4.017% |
| Cc1cccc(CO[C@@H]2CO[C@@]3(CCN(S(=O)(=O)N(C)C)C3)C2)n1.O=C(O)C(F)(F)F | 0.8682% |
| CS(=O)(=O)c1nnc(NC(=O)CCc2cccc(Cl)c2)[nH]1 | -4.467% |
| COc1ccsc1C(=O)NC1CCN(c2ccc(C#N)cc2)CC1 | -30.88% |
| Cc1nccc(NCc2cncc3c2CCN(CC2CCOC2)C3)n1.Cl.Cl (stereo not drawn) | 113.7% |
| O=C(NCCCn1cncn1)NCC(c1ccccc1)N1CCCC1 (stereo not drawn) | 9.834% |
| CCN1CCC(N2C[C@H]3OC(=O)N(CCc4cccc(Cl)c4)[C@H]3C2)CC1 | -15.6% |
| COc1cccc(CC2CN(C3CCN(C(C)=O)CC3)CCO2)c1 (stereo not drawn) | -14.95% |
| O=C(c1ccc(N2CCCC2)nn1)N1CCCc2ccc(F)cc21 | -11.11% |
| O=C(C[S+]([O-])Cc1ccc(F)cc1Cl)NC1CCCC1 (stereo not drawn) | 9.339% |
| Cn1c(C2CC2)nc2c1CCN(CC(=O)NC1CCCCNC1=O)C2 (stereo not drawn) | -7.835% |
| CS(=O)(=O)N1CCCC(C(=O)N2CCOc3ccccc32)C1 (stereo not drawn) | -6.293% |
| O=C(NC1CC1)C1CCCN(c2cc(-n3cncn3)ncn2)C1 (stereo not drawn) | -0.5146% |
| CC(C)c1nc2n(n1)CC(Nc1ncnc3ccccc13)CC2 (stereo not drawn) | -42.74% |

| Compound | Percent Effect |
| --- | --- |
| Cc1cc(C(=O)N2CCC3(CCCN(CC4CC4)C3=O)C2)c(C)n1C (stereo not drawn) | -3.042% |
| Cc1cccc(CN2CCc3onc(CO)c3C2)n1.O=C(O)C(F)(F)F | 107.8% |
| O=C(O)c1cncc(Cc2ccc(F)cc2)c1 | 214.7% |
| CCn1cc(N)c(-c2nnc3n2CCCC3)n1 | 106% |
| CCN(C(=O)CN(C)C(c1cccc(F)c1)c1ccccn1)C1CC1 (stereo not drawn) | 13.51% |
| O=C(c1ccoc1)N1CC[C@H]2C[C@@H](c3nnc(C4CC4)o3)O[C@@H]2C1 | 103% |
| Cc1nc(N2CCOCC2)nc(C)c1NC(=O)COc1ccccc1 | 15.56% |
| Cc1ccc2[nH]c(CO[C@H]3CN(c4ccc(C#N)cn4)C[C@H]3F)nc2c1 | 0.4241% |
| CNC(=O)CN1CC[C@H]2CN(C(=O)c3ccccc3F)C[C@H]2C1.O=C(O)C(F)(F)F | 86.74% |
| COc1ccc(COCC(O)CNC(=O)c2cccnc2)cc1 (stereo not drawn) | 15.02% |
| COCc1ncc(-c2nccn2CCn2cnnc2)cn1 | 95.42% |
| Cc1cccc(C(=O)N2CCCC2c2c(C)n[nH]c2C)c1 (stereo not drawn) | 0.2093% |
| CS(=O)(=O)NCCc1cccc2cccnc12 | -14.96% |
| CCOCCCn1c(NC(=O)c2cc(C)on2)nc2ccccc21 | 95.91% |
| Cn1cc(C(=O)N2CC[C@@H]3[C@@H]2CCN3c2ccccn2)cn1 | -3.073% |
| CCC1COCCN1C(=O)CNC(=O)c1ccoc1C (stereo not drawn) | -13.26% |
| O=C(NCc1cc(Br)cs1)Nc1cn[nH]c1 | 79.99% |
| Cn1cc(CN2CCCN(C(=O)c3cn4ccccc4n3)CC2)cn1 | 23.55% |
| CCNC(=O)[C@@H]1C[C@@H](NC(=O)Cc2ccncc2)CN1Cc1ccsc1 | -6.435% |
| Cc1cnc(C(=O)N2CCc3c(nc(-c4ccncc4)[nH]c3=O)C2)cn1 | -3.986% |
| CN(C)C(=O)NC1COC2(CCN(S(=O)(=O)c3ccccc3)CC2)C1 (stereo not drawn) | 5.169% |
| Cc1cccc(CN2CCN(c3nc(CO)cs3)CC2)c1 | -5.528% |
| O=C(O)C(F)(F)F.O=C(c1ncccn1)N1C[C@H]2CCC[C@@]2(COCc2ccncc2)C1 | 6.096% |

| Compound | Percent Effect |
| --- | --- |
| Cn1cc(C2CCCN2Cc2csc(C(C)(C)C)n2)cn1 (stereo not drawn) | 3.745% |
| Cc1noc(C)c1CN(C)C(=O)NCCOc1ccc(F)cc1F | -11.52% |
| Cc1nc(-c2ccsc2)ccc1C(=O)NCCC(=O)N1CCCC1 | 0.2112% |
| COc1c(CNC2CCc3c(F)cccc32)c(C)nn1C.Cl (stereo not drawn) | 125.6% |
| CN(C)c1ncnc2c1CCN(S(=O)(=O)c1ccccc1C(F)(F)F)C2 | 15.95% |
| O=C1CC2(CCN(C(=O)c3ccccc3)C2)Nc2ccccc2N1 (stereo not drawn) | 106.1% |
| COc1cc(CNCCC(N)=O)c2c(c1)CC(C)O2 (stereo not drawn) | 0.4704% |
| O[C@H]1Cc2ccccc2[C@H]1Nc1ncccc1C(F)(F)F | -3.306% |
| O=C(Nc1ccccc1)c1ccc(NCc2ccncc2)nn1 | -22.46% |
| Cc1cc(CNc2cc(Cl)ccc2Cl)no1 | -3.438% |
| Nc1cc(C(=O)N2CCC(Oc3cccc(C(F)(F)F)c3)CC2)ccn1 | 0.5907% |
| CCC(C(=O)NCc1ccncc1)N(c1cccc(Cl)c1)S(C)(=O)=O (stereo not drawn) | -1.901% |
| O=C(c1cc(F)ccc1F)C1CCN(C(=O)c2cnccn2)CC1 | 120.4% |
| COCCNS(=O)(=O)c1cccc2c1CN(C(=O)c1ccoc1)CC2 | -4.296% |
| O=c1n(CCNCc2ccc(-c3ccccc3)cc2)nc2ccccn12 | 92.23% |
| CC(C)(NC(=O)C1CCCN(C2CCCC2)C1)c1nnc(N)s1 (stereo not drawn) | -3.514% |
| CC(=O)Nc1nc(C2CCN(C(=O)c3ccncc3)CC2)cs1 | 108.8% |
| COCCN(Cc1sccc1C)C(=O)C1CCCN(C(N)=O)C1 (stereo not drawn) | 10.64% |
| CC(C)n1nc(CNc2ncccn2)c2c1CN(C1CCOCC1)CC2.O=C(O)C(F)(F)F | 3.818% |
| COC(=O)NCC(=O)NC(c1ccc(Cl)cc1)C(F)(F)F (stereo not drawn) | -6.665% |
| COCCN(CCOC)c1ncccc1I | 19.77% |
| O=C(NC1CCCC1)O[C@H]1COCCN(c2nc3ccccc3s2)C1 | 3.317% |
